# Results published in the supplement of paper PMC12282887.
# ± gives the standard deviation of the averaged measurements.
# Tested on: E. coli BW25113 marRABp lux reporter
# Test: promoter activity interaction Z-score (Lux/OD deviation from empty-vector control); higher = stronger promoter induction by the compound
# Description: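 E. coli BW25113 (wild type or ΔmarA/ΔsoxS/Δrob) carrying pTU175 luxCDABE promoter reporters was grown in LB in 384-well plates at 37°C with each of 94 compounds at 4 two-fold concentrations, in biological duplicates. Luminescence and OD600 were read every 30 min for 12 h and integrated as AUC over 8 h (0-8 h WT, 1-9 h mutants). Lux AUC was divided by OD AUC; the interaction score is the residual of a Huber robust fit of each promoter against the empty-vector control, then Z-transformed per promoter.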
smiles,measurement,setting,value
NCCc1c[nH]c2ccc(O)cc12 [Serotonine],promoter activity interaction Z-score,"13.3 µg/ml, genetic background: wild type",-0.413 ± 0.011
same,promoter activity interaction Z-score,"13.3 µg/ml, genetic background: ΔmarA",-0.686 ± 0.15
same,promoter activity interaction Z-score,"13.3 µg/ml, genetic background: Δrob",-0.419 ± 0.028
same,promoter activity interaction Z-score,"13.3 µg/ml, genetic background: ΔsoxS",-0.41 ± 0.18
same,promoter activity interaction Z-score,"26.6 µg/ml, genetic background: wild type",-0.214 ± 0.13
same,promoter activity interaction Z-score,"26.6 µg/ml, genetic background: ΔmarA",-0.554 ± 0.18
same,promoter activity interaction Z-score,"26.6 µg/ml, genetic background: Δrob",-0.414 ± 0.15
same,promoter activity interaction Z-score,"26.6 µg/ml, genetic background: ΔsoxS",-0.421 ± 0.26
same,promoter activity interaction Z-score,"53.2 µg/ml, genetic background: wild type",-0.616 ± 0.21
same,promoter activity interaction Z-score,"53.2 µg/ml, genetic background: ΔmarA",-0.71 ± 0.041
same,promoter activity interaction Z-score,"53.2 µg/ml, genetic background: Δrob",-0.479 ± 0.089
same,promoter activity interaction Z-score,"53.2 µg/ml, genetic background: ΔsoxS",-0.523 ± 0.25
same,promoter activity interaction Z-score,"106.3 µg/ml, genetic background: wild type",-0.518 ± 0.15
same,promoter activity interaction Z-score,"106.3 µg/ml, genetic background: ΔmarA",-0.531 ± 0.2
same,promoter activity interaction Z-score,"106.3 µg/ml, genetic background: Δrob",-0.324 ± 0.025
same,promoter activity interaction Z-score,"106.3 µg/ml, genetic background: ΔsoxS",-0.498 ± 0.093
C[C@]12CC[C@H]3[C@@H](CCC4=CC(=O)CC[C@@]43C)[C@@H]1CC[C@@H]2O [Testosterone],promoter activity interaction Z-score,"18 µg/ml, genetic background: wild type",-0.549 ± 0.28
same,promoter activity interaction Z-score,"18 µg/ml, genetic background: ΔmarA",-0.238 ± 0.15
same,promoter activity interaction Z-score,"18 µg/ml, genetic background: Δrob",-0.5774 ± 0.0046
same,promoter activity interaction Z-score,"18 µg/ml, genetic background: ΔsoxS",-0.238 ± 0.058
same,promoter activity interaction Z-score,"36.1 µg/ml, genetic background: wild type",-0.712 ± 0.027
same,promoter activity interaction Z-score,"36.1 µg/ml, genetic background: ΔmarA",-0.0596 ± 0.21
same,promoter activity interaction Z-score,"36.1 µg/ml, genetic background: Δrob",-0.24 ± 0.17
same,promoter activity interaction Z-score,"36.1 µg/ml, genetic background: ΔsoxS",-0.368 ± 0.14
same,promoter activity interaction Z-score,"72.1 µg/ml, genetic background: wild type",-0.654 ± 0.22
same,promoter activity interaction Z-score,"72.1 µg/ml, genetic background: ΔmarA",-0.0306 ± 0.33
same,promoter activity interaction Z-score,"72.1 µg/ml, genetic background: Δrob",-0.303 ± 0.014
same,promoter activity interaction Z-score,"72.1 µg/ml, genetic background: ΔsoxS",-0.398 ± 0.14
same,promoter activity interaction Z-score,"144.2 µg/ml, genetic background: wild type",-0.399 ± 0.038
same,promoter activity interaction Z-score,"144.2 µg/ml, genetic background: ΔmarA",-0.0772 ± 0.21
same,promoter activity interaction Z-score,"144.2 µg/ml, genetic background: Δrob",-0.448 ± 0.17
same,promoter activity interaction Z-score,"144.2 µg/ml, genetic background: ΔsoxS",-0.258 ± 0.0049
